MITF primary = blocks human microphthalmia-associated transcription factor | O75030 | AlphaScreen MITF homodimerization, bead proximity signal | inhibition, % at 2.6 µM | 0.91% of 650,000 active; in the data active means inhibition above about 50%
GPR151 ag = activators of human GPR151; 1% of 650,000 active; PathHunter beta-arrestin GPR151 cells, luminescence; activation, % at 11.2 µM; AID 1508602; in the data active means activation above about 4.9%
TEAD-YAP inh = TEAD-YAP interaction inhibition; HEK-TIYL cells, TEAD-Gal4/YAP UAS-luciferase luminescence; inhibition, % at 9.12 µM; 1.4% of 640,000 active; AID 1259422; in the data active means inhibition above about 32%
FBW7 act = human FBW7 E3 ligase activation, primary screen. AlphaScreen FBW7–phospho-cyclin E peptide binding, activator screen. AID 1259310. 0.13% of 650,000 active. normalized activity (activation), % at 26.1 µM; in the data active means normalized activity above about 1.9%;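 further: purified mutant Fbw7 with reduced substrate affinity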
MITF confirm = confirmation of human MITF inhibitors. shares compounds with MITF primary. AlphaScreen MITF homodimerization, biotin/His-MITF beads. inhibition, % at 2.6 µM. 16% of 4,700 active. AID 1259372;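 active means inhibition above a cutoff derived from the DMSO control wells, cut at about 28% in these data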;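 further: inhibitors lower the bead chemiluminescence by keeping MITF from dimerizing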
AlphaScreen DR = optically interferes with AlphaScreen signal in dose response. shares compounds with MITF primary. AlphaScreen optical interference counterscreen, cell-free. IC50, µM. 6% of 480 active. AID 1259373; call rule not given here
AS interf ctr = AlphaScreen optical interference, counter-screen. inhibition, % at 2.6 µM. shares compounds with MITF primary. 7.6% of 4,700 active. LysRS AlphaScreen counterscreen, signal interference, triplicate;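 active means inhibition above a cutoff derived from the DMSO control wells, cut at about 30% in these data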
Large screens that a line does not name were inactive (follow-up assays come after a bar, where shown). A selection: hits, their analogues and other compounds. The true share with any hit is near 3.4%.

CCCOC(=O)c1cccc(NC(=O)COc2ccccc2OC)c1	none
O=C(C1CCCN(Cc2ccc(Br)cc2)C1)N1CCCCC1 (configuration not stated)	MITF primary 60 | MITF confirm inactive | AS interf ctr inactive
COCC(=O)N1CCC(Oc2ccc(C(=O)NCCc3ccccc3)cc2)CC1	none
CCN(C1=C(Cl)C(=O)N(c2ccccc2)C1=O)c1ccccc1	none
Fc1ccc(CN2CCN(C3CCC(c4ccccc4)CC3)CC2)cc1 (configuration not stated)	MITF primary 65.8 | MITF confirm inactive | AS interf ctr inactive
CN1CCN(CC(=O)NCc2ccc3c(c2)OCO3)CC1	MITF primary 83.3 | MITF confirm inactive | AS interf ctr inactive
O=[N+]([O-])c1ccccc1S(=O)(=O)N1CCN(C2CCCCC2)CC1	MITF primary 51.2 | MITF confirm inactive | AS interf ctr inactive
O=C(C1CCCN(Cc2ccc(Cl)cc2)C1)N1CCCCCC1 (configuration not stated)	MITF primary 88 | MITF confirm inactive | AS interf ctr inactive
O=C(NCCCCc1ccccc1)c1cc(-c2ccccc2Cl)nc2ccccc12	none
COc1ccccc1CCNC(=O)C1CC12CCN(Cc1cnn(C)c1C)CC2 (configuration not stated)	none
O=C(c1ccccc1F)N1CCN(c2ccc(-c3ccccn3)nn2)CC1	MITF primary 118.8 | MITF confirm 109.9 | AS interf ctr 100.6
COC(=O)c1cc(C)sc1NC(=S)Nc1cc(C)cc(C)n1	none
c1ccc2c(c1)OCC(c1nc3c(-c4ccncc4)cncc3[nH]1)O2 (configuration not stated)	MITF primary 61 | MITF confirm 39 | AlphaScreen DR inactive | AS interf ctr inactive
Cc1cccc(NC(=O)c2ccc(N3C(=O)C4C5C=CC(C5)C4C3=O)cc2)c1 (configuration not stated)	MITF primary 76 | MITF confirm inactive | AS interf ctr inactive
CCc1ccc(CN2CCN(Cc3cccc(Oc4ccccc4)c3)CC2)cc1	MITF primary 67 | MITF confirm inactive | AS interf ctr inactive
CCCCN1/C(=C/c2ccc3ccccc3[n+]2CC)Sc2cc(NC(C)=O)ccc21	none
O=C(NCc1ccco1)c1ccc(Br)cc1	none
COc1ccc2oc(=O)c(-c3cn4cccnc4n3)cc2c1	MITF primary 71.8 | MITF confirm inactive | AS interf ctr inactive
Cc1ccc(OCCCN(C)C)c([N+](=O)[O-])c1	MITF primary 68 | MITF confirm inactive | AS interf ctr inactive
COc1ccc(-c2cc3ccccc3n2CC(O)CNCCO)cc1 (configuration not stated)	MITF primary 53 | MITF confirm inactive | AS interf ctr inactive
COc1ccc(CN2CCN(C/C=C/c3ccccc3)CC2)cc1	none
COc1cccc(C2CC(c3cccs3)=NN2C(=O)CSc2nnc(CNC(=O)c3cccc([N+](=O)[O-])c3C)n2C)c1OC (configuration not stated)	none
CNC(=O)Nc1ccc2nc(-c3ccco3)c(-c3ccco3)nc2c1	MITF primary 110 | MITF confirm 110 | AlphaScreen DR inactive | AS interf ctr inactive
CCOC(=O)c1cnc2c(C)cc(Cl)cc2c1Nc1ccc(C)c(Cl)c1	none
Oc1cccc(-c2cnc3c(Nc4ccccc4)nccn23)c1	none
CC1CN(CCCOc2ccc(Br)cc2Cl)CC(C)O1 (configuration not stated)	MITF primary 58 | MITF confirm inactive | AS interf ctr inactive
COc1cccc(-c2cnn3c(N4CCCCC4CCO)ccnc23)c1 (configuration not stated)	none
CCC1CCCCN1C(=O)Cn1nc([N+](=O)[O-])cc1C (configuration not stated)	MITF primary 91 | MITF confirm inactive | AS interf ctr inactive
COc1cc(/C=N/NC(=O)c2cc(C)[nH]n2)c(Br)c(Br)c1O	none
C=CCNC(=O)CN1CCN(Cc2nc(-c3ccccc3)cs2)CC1	MITF primary 70 | MITF confirm inactive | AS interf ctr inactive
CCOC(=O)c1c(C)oc2ccc(NS(=O)(=O)c3ccc(Br)cc3)cc12	none
O=C(O)CCN1C(=O)/C(=C/c2cccc(O)c2)SC1=S	none
N#C/C(=C\c1ccc(-c2ccccc2C(=O)O)o1)C(=O)NCc1ccco1	MITF primary 76 | MITF confirm 64 | AlphaScreen DR inactive | AS interf ctr inactive
COc1ccc2c(c1)C(C)(C)C1(C=Cc3cc([N+](=O)[O-])ccc3S1)N2C (configuration not stated)	none

Source: PubChem
